Compounds with a hit are over-represented: about 3.8% of the library has one in this group of screens.
ATXN viability: viability counter-screen for ATXN expression inhibitors | Potency, µM (doses to about 56.7 µM), actives largely listed as cytotoxic | S2 cells (HEK-293 line with an ATXN2-luciferase reporter) viability, CellTiter-Fluor protease fluorescence, 24 h | 400,000 tested, 0.49% active; further: nearly all actives have a fitted effect of over 40% in size
A549 tox: counter-screen for Nrf2 inhibitors: cytotoxicity in A549 cells; A549 ARE-Fluc cells, CellTiter-Fluor viability, 18-24 h; Potency, µM (series often up to 46 µM), for the others: at the highest dose activity change, negative = cytotoxicity, hits mostly inhibitors; 390,000 tested, 0.16% active; AID 504648; further: on the % scale 0 is the no-effect control and ±100 the full control effect
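A549 ARE_Fluc cells in 5% FBS OPTI-MEM were exposed to compounds in concentration-response for 18-24 h at 37 deg C. Viability was read by CellTiter-Fluor fluorescence (Ex 405/Em 525) after 30 min, before the luciferase read.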
TGFb SMAD3 inh: blocks TGF-b signaling | HepG2 CAGA-GFP TGF-b/SMAD3 reporter, GFP fluorescence, 18 h; TGF-beta stimulated, 500 pg/mL final | Potency, µM (series often up to 46.1 µM), for inactives: top-dose activity, negative = inhibition, hits mostly inhibitors | 410,000 tested, 1.2% active; further: on the % scale 0 is the no-effect control and ±100 the full control effect; nearly all actives have a fitted effect of over 65% in size
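GFP signal (ex488/em500-530) from TGF-beta-stimulated HEPG2 CAGA-GFP cells, 500 pg/mL final, 18 h at 37 degrees C in DMEM plus 1% FBS, normalized to unstimulated and DMSO-stimulated controls.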
Nrf2 inh: Nrf2 pathway inhibition; Potency, µM (series often up to 46 µM), for inactives: at the top dose activity change, negative = inhibition, actives largely listed as inhibitors; 360,000 tested, 2.1% active; A549 ARE-Fluc reporter, luciferase luminescence, 18-24 h; further: on the % scale 0 is the no-effect control and ±100 the full control effect; nearly all actives have a fitted effect of over 60% in size
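Concentration-response testing used A549 ARE_Fluc cells at 5000 cells/well. Following an 18-24 h compound incubation, viability was read by fluorescence (Ex 405/Em 525) and luciferase output by luminescence.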
HepG2 viability: HepG2 cytotoxicity, counter-screen for TGF-b inhibitors; HepG2 CAGA-GFP viability, ATP luminescence, 18 h; Potency, µM (series often up to 46.1 µM), for the others: at the highest dose activity change, negative = cytotoxicity, actives largely listed as cytotoxic; 410,000 tested, 0.76% active
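HepG2 CAGA-GFP cells (1000/well, DMEM with 1% FBS) received compound, then TGF-beta at 500 pg/mL final, and were incubated 18 hours at 37 degrees C. Viability was read by CellTiter-Glo luminescence. Media-only wells were set as complete cell-killing and DMSO as no toxicity.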
ATXN2 expr inh: ATXN2 expression inhibition; HEK-293 ATXN2-luciferase reporter, luminescence, 24 h; Potency, µM (titrated, usually from 57 µM), inactives show at the highest dose activity change, negative = inhibition, usual class: inhibitors; 360,000 tested, 0.72% active; further: on the % scale 0 is the no-effect control and ±100 the full control effect; nearly all actives have a fitted effect of over 55% in size
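ATXN2-luciferase reporter cells (luciferase flanked by upstream and downstream ATXN2 gene portions) were treated 24 h at 37 °C with compounds at up to 57 uM. SteadyGlo luminescence gave expression; GF-AFC fluorescence gave viability.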
* = called active by the depositor; i = inactive; ? = inconclusive; / = not tested or not shown. The call rests on the fitted dose curve; in most records, active means well fitted curve in the direction sought with a large enough effect; inconclusive means small, poorly fitted or top-dose-only effect, or another doubt; inactive means no such curve, though single readings can be large; an effect the other way counts as inactive or inconclusive. Potency means the concentration at half of the fitted maximal effect.

SMILES | ATXN viability | A549 tox | TGFb SMAD3 inh | Nrf2 inh | HepG2 viability | ATXN2 expr inh
CCN(CC)S(=O)(=O)c1cc(NC(=O)Cc2n[nH]c(=O)c3ccccc23)ccc1C | i | -12% | -12% | 26µM* | 4% | -19%
CSc1nc(C)cc(OCC(=O)N/N=C/c2ccccc2O)n1 | i | 5% | ? | -25% | -22% | 14µM*
COc1ccc(CCNc2oc(COc3ccc(F)cc3)nc2C#N)cc1 | i | 1% | 16µM* | -24% | -43% | -4%
CCOc1cc(Br)c(CN2C(=O)NC3(CCCCCC3)C2=O)cc1OCC | i | ? | -22% | 21µM* | -19% | 6%
CCN(C(=O)COC(=O)c1ccc2ccccc2c1)c1c(N)n(Cc2ccccc2)c(=O)[nH]c1=O | ? | ? | -7% | 23µM* | -24% | /
CCN(CC)c1ccc(C(=O)NNC(=O)CCl)cc1 | ? | -2% | 0% | -4% | -11% | 9%
Nc1nc(CCl)nc(Nc2ccc3ccccc3c2)n1 | 3.4µM* | -1% | ? | 12% | -64% | 3.8µM*
Cn1c(CN2CCCCC2)nc2cc(NC(=O)c3ccc(F)cc3)ccc21 | i | -21% | -15% | 12µM* | -7% | 4%
COc1cccc2[nH]c3c(N4CCC5(CC4)OCCO5)ncnc3c12 | i | 14% | 10% | 0% | 19% | /
CNC(=O)CN(Cc1ccccc1)S(=O)(=O)c1ccc(Cl)cc1 | i | 7% | -2% | 1% | -26% | -3%
O=S(=O)(c1ccccc1Br)N1CCC(O)(c2cccnc2)CC1 | i | 8% | 12% | -15% | 17% | -7%
ONC(=Nc1ccc(Cl)cc1)c1ccccc1 | i | -6% | -1% | -5% | -9% | 7%
CCC1=C(c2ccc(C)cc2)S(=O)(=O)N=C1N1CCC(C(=O)NCCc2ccc(Cl)cc2)CC1 | / | -23% | 13µM* | ? | -22% | /
Cc1nn(CC(=O)Nc2cccnc2)c(C)c1[N+](=O)[O-] | i | 1% | -1% | 1% | 12% | 9%
Cc1ccc(OCC(=O)Nc2ccc3nc(SCC(=O)N4CCCC4)sc3c2)cc1 | / | -12% | 0% | ? | -25% | /
O=C1C(Cl)=C(NCCN2CCCCC2)C(=O)c2ccccc21 | 20µM* | ? | 1.6µM* | ? | -92% | 14µM*
Cc1nn(Cc2ccccc2)c(C)c1NC(=O)c1noc2c1CCc1ccccc1-2 | ? | -1% | ? | ? | -31% | ?
CCOc1ccc(C(=O)CCC(=O)Nc2ccc(C)c(S(=O)(=O)N3CCCCC3)c2)cc1 | i | -1% | -9% | ? | 3% | -7%
COc1ccc(C(=O)N2CCN(c3nc4c(C)c(Cl)ccc4s3)CC2)c(OC)c1 | i | -10% | ? | / | 11µM* | -10%
COc1ccc(C(=O)c2oc3ccccc3c2NC(=O)c2cc(=O)c3ccc(C)cc3o2)cc1Cl | i | 4% | -13% | 0% | -4% | 11%
O/N=C/c1ccc2cccc(OCc3ccccc3)c2n1 | i | 4% | -22% | -4% | -9% | -3%
CCOC(=O)N1CCN(C(=O)C2CCN(C(=O)c3ccccc3C)CC2)CC1 | / | -1% | ? | ? | -96% | ?
O=C(CSc1nccn1Cc1ccc(F)cc1)Nc1ccc2c(c1)OCCO2 | / | -3% | -23% | / | -16% | /
Cc1c(Cl)cccc1-n1ncc(C(=O)NC2CCCC2)c1C1CCN(C(=O)OC(C)(C)C)CC1 | i | -11% | -19% | ? | -17% | 2%
CCOc1ccc(OCCSc2nc3ccccc3[nH]2)cc1 | i | -6% | ? | ? | 3% | -2%
SMILES | ATXN viability | A549 tox | TGFb SMAD3 inh | Nrf2 inh | HepG2 viability | ATXN2 expr inh
FC(F)(F)c1cccc(N2CCN(C(=S)NC3CCCC3)CC2)c1 | i | -17% | ? | 23µM* | -29% | ?
CCCCN1C2=NCCCN2c2ccccc21 | i | 15% | -15% | 4% | -2% | -19%
CC1=CC2C(C(O)CC3(C)C2CC(C)C32OCOC23COCO3)C2(C)C/C(=C\O)C(=O)C=C12 (stereo not drawn) | / | ? | 5.6µM* | 21µM* | 11µM* | ?
S=C(Nc1ccc(Oc2ccccc2)cc1)N1CCN(c2ccccn2)CC1 | i | -21% | ? | 16µM* | -1% | /
CCCCc1ccc(N/C(N)=N/c2nc(C)cc(C)n2)cc1 | i | 2% | ? | ? | 16µM* | ?
CCC(=O)Nc1cc(ON=C(C)C)cc([N+](=O)[O-])c1 | i | 0% | -1% | -4% | 2% | -2%
O=C(Nc1ncccc1O)c1ccc(S(=O)(=O)Nc2ccccc2)cc1 | i | 0% | -6% | -21% | -19% | 80%
c1ccc(CCNc2nc(-c3ccccn3)nc3ccccc23)cc1 | ? | ? | ? | 10µM* | -11% | ?
C=CCn1c(SCC(=O)Nc2cccc(S(N)(=O)=O)c2)nc2sc(C)c(C)c2c1=O | i | ? | -5% | 16µM* | -8% | -5%
CN(C)c1ccc(C(CNC(=O)c2c(F)cccc2Cl)N2CCOCC2)cc1 (stereo not drawn) | / | 0% | -20% | / | -13% | /
COc1cc(NC(=O)CSc2nnc(-c3ccncc3)o2)cc(OC)c1OC | i | -2% | -20% | 3% | 21% | 7%
O=C(OCC(F)(F)F)c1cccc(COc2ccc3ccccc3c2)c1 | i | 5% | 4% | / | 11% | 2µM*
S=c1[nH]nc(Cc2noc3ccccc23)n1-c1ccccc1 | i | -1% | 0% | -13% | -2% | -17%
COc1cc(OC)c(NC(=O)C(C)n2c(=O)cc(-c3ccccc3)c3c(C)nn(C)c32)cc1Cl (stereo not drawn) | i | -1% | -6% | ? | -46% | 9%

Compound activity: PubChem BioAssay, National Center for Advancing Translational Sciences (NCATS)
